Data on 18 molecules can be found in PubChem BioAssay (NCATS).

SMILES strings stand for the structures. Inconclusive results are not listed. Where a call stands in place of a potency, no number is given. Calls of active or inactive are those of the source. Calls come from the whole dose curve; as a rule, active = well fitted cell-killing curve with a large enough effect; inconclusive = small, poorly fitted or top-dose-only effect; inactive = no such curve, though single readings can be large or run the other way.
Potency is the fitted concentration of half-maximal effect.

This test can be described thus: qHTS of pediatric cancer cell lines to identify multiple opportunities for drug repurposing: Confirmatory screen for BT-37 cells (AID 1347117). Note: nearly all actives have a fitted effect of over 55% in size. The following applies: BT-37 pediatric cancer cells, viability; series mostly up to 45.9 µM. From the text: Drug repurposing or repositioning has been offered as a strategy for drug development in oncology programs. This approach has special potential for childhood cancers and other rare or orphan diseases, where the expected return on new drug development has been a disincentive to pharmaceuticals.
In this project we exploit the poly-pharmacology of drugs to discover new indications via phenotypic screening of a panel of 19 well-characterized cell lines derived from solid tumors seen in children and adolescents. The goal is to identify approved drugs with previously unrecognized anticancer properties that has the potential to reveal new mechanisms and biological processes involved in carcinogenesis or drug resistance. We employed a titration-based paradigm (quantitative high-throughput screening or qHTS), where all compounds were tested at multiple concentrations for their effect on cell viability. Concentration-response curves (CRCs) were derived directly from the primary screen, and both potency and efficacy values were used to identify compounds with robust bioactivity profiles. We screened the NIH Chemical Genomics Center (NCGC) Pharmaceutical Collection (NPC) and Mechanism Interrogation Plate (MIPE) small molecule collections of approved and investigational compounds against these cell lines; and measured metabolically active cells after 48 hours of compound treatment as a proxy for cell viability.
Assay Submitter: Nathalia J. Martinez, National Center for Advancing Translational Sciences, National Institutes of Health, Rockville, MD, USA; email: natalia.martinez@nih.gov
[1] Shen, M et al. Quantitative high-throughput phenotypic screening of pediatric cancer cell lines identifies multiple opportunities for drug repurposing. Oncotarget 2017 Dec 19;9(4):4758-4772. PMID 29435139.
The cells were obtained from University of North Carolina (UNC), Pediatric Preclinical Testing Program (PPT), and Coriell Institute (CI).
qHTS cell viability assay:
Cells were assayed in growth media at a density of 500-1,000 cells/well. Five microliters of cells were dispensed into 1,536-well, white, solid-bottom, TC-treated plates (Greiner Bio One) using a multidrop dispenser and incubated at 37 degrees C, 5% CO2, under a humidified atmosphere for 5 hours. Twenty-three nanoliters of compounds and controls (neutral control DMSO or positive control bortezomib at final concentration of 2.3 µM) were subsequently transferred by Kalypsys pintool. For primary screens, the MIPE collection was tested at 11-point dilutions (final concentrations range from 0.78 nM to 46 µM) and the NPC collection at 8-point dilutions (final concentrations range from 0.59 nM to 46 µM). Compounds tested in follow-up screens were assayed at 11-point dilutions. Cells were incubated for 48 hours, followed by addition of 3 µL of CellTiter-Glo (Promega). After a 15 min incubation at room temperature, samples were analyzed for luminescence intensity using a ViewLux High-throughput CCD imager equipped with clear filters.
(In qHTS, concentration-response curves come from the screen itself.)
As for `C#Cc1cccc(Nc2ncnc3cc(OCCOC)c(OCCOC)cc23)c1`, the Potency was 5.85 µM (active).

With `Oc1cccc(-c2nc(N3CCOCC3)c3oc4ncccc4c3n2)c1`, the Potency was 0.851 µM (active).

In the case of `OC[C@H](Cc1ccccc1)Nc1nc(Oc2ccc3c(c2)CCC3)nc2c1ncn2Cc1ccc(-c2ccccc2)cc1`, the Potency entry was “inactive”.

On to `COCC(=O)NCC=Cc1ccc2ncnc(Nc3ccc(Oc4ccc(C)nc4)c(C)c3)c2c1`, for which the Potency was 24 µM (active).

Consider `NCCCC(N)(C(=O)O)C(F)F` (stereo not drawn), for which the Potency entry is “inactive”.

Turning to `Cc1c(C)c2c(c(C)c1O)CCC(C)(COc1ccc(CC3SC(=O)NC3=O)cc1)O2` (stereo not drawn), the Potency entry was “inactive”.

Consider `Cc1cn[nH]c1`, for which the Potency result was “inactive”.

Turning to `NC(=O)c1ccc(I)c([N+](=O)[O-])c1`, the Potency result was “inactive”.

Consider `CCN(CC)CCCC(C)Nc1ccnc2cc(Cl)ccc12` (stereo not drawn), for which the Potency entry is “inactive”.

In the case of `CCOc1cc(N2CCC(O)CC2)ccc1Nc1ncc2c(n1)N(C)c1ccccc1C(=O)N2C`, the Potency is 7.37 µM (active).

As to `COc1ccc(-c2ccc3c(N4CCOC[C@H]4C)nc(N4CCOC[C@H]4C)nc3n2)cc1CO`, the Potency is 0.233 µM (active).

In the case of `COc1cccc2cc(-c3nc(C4CCC(C(=O)O)CC4)n4ncnc(N)c34)[nH]c12` (stereo not drawn), the Potency result is “inactive”.

As to `Cc1c(CN2CCN(C(=O)C(C)C)CC2)sc2c(N3CCOCC3)nc(-c3cnc(N)nc3)nc12`, the Potency is 0.737 µM (active).

On to `Cc1oncc1C(=O)Nc1ccc(C(F)(F)F)cc1`, for which the Potency result is “inactive”.

Take `COc1ccc(-c2oc3cc(OC)ccc3c2C(=O)c2ccc(C#N)cc2)cc1`: the Potency entry was “inactive”.

Consider `CS(=O)(=O)c1ccc(C(=O)Nc2ccc(Cl)c(-c3ccccn3)c2)c(Cl)c1`, for which the Potency result is “inactive”.

As for `CC(C=CC1=C(C)CCCC1(C)C)=CC=CC(C)=CC(=O)O`, the Potency entry is “inactive”.

Consider `CN1CCN(CCCN2c3ccccc3Sc3ccc(C(F)(F)F)cc32)CC1`, for which the Potency is 23.3 µM (active).
